Bioassay records as filed in PubChem.
Hits are enriched below; roughly 6% of the tested compounds scored in any of these assays.
D1 potentiator – potentiators of human D1 dopamine receptor | HEK293 TREx D1 cells, calcium flux, dopamine EC20 potentiation | 360,000 compounds, 0.036% hits | AID 504651 | potentiation, % at 10 µM; in the data active = potentiation above about 30%; note: 0% is about no effect
DRD3 antagonist – blocks the human D3 dopamine receptor. D3R cells, DiscoveRx beta-arrestin luminescence, antagonist mode; hits give low values. max response, negative = inhibition, %. 360,000 compounds, 2.5% hits. AID 652054; in the data active = max response below about -50%; inconclusive = no clear call, values can overlap the other calls; note: % is set by controls: 0 for no effect and ±100 for the full control effect
Target sequence (P35462 whole entry, looked up): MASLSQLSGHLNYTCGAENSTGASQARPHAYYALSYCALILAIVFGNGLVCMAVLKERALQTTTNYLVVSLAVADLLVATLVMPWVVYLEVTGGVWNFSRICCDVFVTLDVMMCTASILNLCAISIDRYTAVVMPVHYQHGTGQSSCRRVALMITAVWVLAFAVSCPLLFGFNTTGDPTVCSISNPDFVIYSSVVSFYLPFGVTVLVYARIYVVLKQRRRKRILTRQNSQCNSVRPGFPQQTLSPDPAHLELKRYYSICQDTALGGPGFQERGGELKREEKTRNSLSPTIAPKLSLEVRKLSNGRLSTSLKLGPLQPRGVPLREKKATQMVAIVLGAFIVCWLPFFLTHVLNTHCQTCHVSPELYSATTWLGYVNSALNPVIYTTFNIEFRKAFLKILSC
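Cells plated overnight at 1500 cells/well, then exposed to library compounds with dopamine controls for 90 minutes at 37 degrees C. DiscoveRx reagent added for 30–60 minutes at room temperature; luminescence read, quantitative HTS format.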
DRD3 agonist – activates the human D3 dopamine receptor; P35462; AID 652048; D3R DiscoveRx beta-arrestin cells, luminescence, 90 min; 410,000 compounds, 0.58% hits; max activation, %; in the data active = max activation above about 30%; note: 0% is about no effect
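Agonist mode: compounds and dopamine controls were applied to plated cells for 90 min at 37 degrees C after an overnight attachment at 1500 cells/well. Luminescent read-out followed 30 - 60 minutes at room temperature with DiscoveRx detection reagent.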
D1 agonist – activates the human D1 dopamine receptor. P21728. HEK293 T-REx D1 cells, calcium flux, agonist mode. activation, % at 2 µM. 360,000 compounds, 1% hits. AID 504660; in the data active = activation above about 30%; note: 0% is about no effect
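Inducible HEK293 T-REx D1 cells, force-coupled to calcium signalling, were plated at 4000 cells/well with tetracycline and held overnight at 30 C. After no-wash calcium dye loading, compound-evoked calcium rise over 180 s flagged agonists.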
D1 antag – blocks dopamine activation of the human D1 receptor; AID 504652; HEK293 TREx D1 cells, calcium flux, dopamine EC80; hits give low values; 360,000 compounds, 3.2% hits; P21728; activity change, negative = inhibition, % at 10 µM; in the data active = activity change below about -30%; note: % is set by controls: 0 for no effect and ±100 for the full control effect
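Allosteric or orthosteric antagonism assessed as attenuation of the calcium response to EC80 dopamine, added 180 s after compound, in induced HEK293 Trex D1 cells loaded with no-wash calcium dye.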
Active calls of the source: *; ! = a repeat was not active.

CCCOc1ccc(C2C3=C(Nc4nc(N)[nH]c(=O)c42)c2ccccc2C3=O)cc1 (stereo not drawn) was read as D1 potentiator 3, DRD3 antagonist -55*, DRD3 agonist -9, D1 agonist 0 and D1 antag 3.
Screening CCOC(=O)N1CCN(Cc2nc3cc(NC(=O)c4ccc(OC)cc4)ccc3n2C(C)C)CC1 returned D1 potentiator -3, DRD3 agonist -22, D1 agonist 1 and D1 antag -39*.
`COc1cccc(NC(=O)NNC(=O)CCc2ccc(O)c(O)c2)c1` gave D1 potentiator 0, DRD3 antagonist -19, DRD3 agonist 67*, D1 agonist 7 and D1 antag 0.
O=C(NCCN1CCCC1)c1ccc(Br)cc1 was read as D1 potentiator 31*, DRD3 antagonist -77*, DRD3 agonist -33, D1 agonist 1 and D1 antag 5.
`CCOC(=O)[C@H](CCc1ccccc1)N[C@@H](C)C(=O)N1Cc2cc(OC)c(OC)cc2C[C@H]1C(=O)O` gave DRD3 agonist 6.
For CC(C)Cc1nnc(NC(=O)CCC(=O)N2CCN(c3ccc([N+](=O)[O-])cc3)CC2)s1 the results were D1 potentiator -6, DRD3 antagonist 15, DRD3 agonist 10, D1 agonist 0 and D1 antag 0.
`Cc1ccc(-c2ccc(/C=C(\C#N)C(=O)Nc3cc(C)nn3-c3ccccc3)o2)cc1` gave D1 potentiator -8, D1 agonist 61* and D1 antag -25.
Screening COc1cccc(C(=O)NC(=O)Nc2ccc(-n3nc(C(F)(F)F)cc3C(F)(F)F)cc2)c1 returned D1 potentiator -3, DRD3 agonist -3, D1 agonist -1 and D1 antag 1.
`O=C(CN1CCCC1)N1c2ccccc2Sc2ccc(Cl)cc21` gave D1 potentiator 1, DRD3 antagonist -11, DRD3 agonist 1, D1 agonist 3 and D1 antag 5.
Screening Cc1ccc(C)c(NC(=O)CSc2nc3ccccc3nc2N2CCOCC2)c1 returned D1 potentiator 7, DRD3 antagonist 13, DRD3 agonist 2, D1 agonist 1 and D1 antag -46*!.
Screening CCC(C)(C(=O)NC1CCCC1)N(C(=O)c1cnccn1)c1ccccc1 (stereo not drawn) returned D1 potentiator -5, DRD3 antagonist -1, DRD3 agonist 4, D1 agonist 5 and D1 antag -45*.
`Cc1cccc(NC(=O)Cc2nc(-c3c[nH]c(C(=O)N4CCCC4)c3)cs2)c1` gave D1 potentiator -5, DRD3 antagonist 46, DRD3 agonist 52*, D1 agonist 1 and D1 antag -2.
Cn1c(-c2ccccc2)cnc1NCc1ccccc1 was read as D1 potentiator -15, DRD3 antagonist 11, DRD3 agonist -2, D1 agonist 0 and D1 antag -16.
`CN(C(=O)Cn1c(=O)n(CCC(=O)NCc2ccc3c(c2)OCO3)c(=O)c2sccc21)c1ccccc1` gave D1 potentiator 3, DRD3 agonist 7, D1 agonist -2 and D1 antag 0.
For COc1cccc(CNC(=O)CC(c2ccc(C)cc2)N2Cc3ccccc3C2=O)c1 (stereo not drawn) the results were D1 potentiator -2, DRD3 agonist -6, D1 agonist -1 and D1 antag -32*.
O=c1cc(CN2CCN(c3ccccc3F)CC2)c2cc3c(cc2o1)CCCC3 was read as D1 potentiator -4, DRD3 antagonist -62*, DRD3 agonist -29, D1 agonist 1 and D1 antag -1.
Screening Cc1[nH]n(C2=NCCS2)c(=O)c1N=Nc1cccc(C(F)(F)F)c1 returned D1 potentiator -4, DRD3 antagonist 7, DRD3 agonist 0, D1 agonist 62* and D1 antag 5.
For Cc1ccc2nc(-c3ccncc3)cc(-c3ccccc3)c2c1 the results were D1 potentiator 6, DRD3 antagonist 24, DRD3 agonist 57*, D1 agonist 3 and D1 antag 12.
O=C(NCCS(=O)(=O)N1CCN(c2cccc(Cl)c2)CC1)C(c1ccccc1)c1ccccc1 was read as D1 potentiator -2, DRD3 agonist 6, D1 agonist 7 and D1 antag 9.
`O=[N+]([O-])c1ccc(O)c(/C=N/Nc2ccccn2)c1` gave D1 potentiator -1, DRD3 antagonist -70*, DRD3 agonist -12, D1 agonist 2 and D1 antag 1.
CCc1nc2ccc(C(=O)N3CCN(C(C)=O)CC3)cn2c1N(CC)C(=O)NCCc1ccccc1 was read as DRD3 antagonist -10 and DRD3 agonist 6.
For CSc1nnc(C2CCCN2)n1C (stereo not drawn) the results were D1 potentiator 2, DRD3 antagonist -54*, DRD3 agonist -4, D1 agonist 0 and D1 antag 3.
For CCN1C(=O)[C@H]2[C@@H](c3ccc(-c4ccc(F)cc4)cc3)N3CCCC[C@@]3(C(=O)OC)[C@H]2C1=O the results were D1 potentiator -7, DRD3 antagonist 0, DRD3 agonist -6, D1 agonist 7 and D1 antag -1.
`O=C(c1ccccc1)c1cc(Cl)ccc1N1C(=O)C=CC1=O` gave D1 potentiator -3, DRD3 antagonist -92*, DRD3 agonist -28, D1 agonist 0 and D1 antag -8.
Screening COc1cccc(C(=O)Nc2c(C(=O)c3ccc(F)cc3)oc3ccccc23)c1 returned D1 potentiator -6, DRD3 agonist -10, D1 agonist 1 and D1 antag -5.
Screening O=S(=O)(c1ccc(Cl)cc1)N1CCC(N2CCCCCC2)CC1 returned D1 potentiator -3, DRD3 antagonist -67*, DRD3 agonist 0, D1 agonist 1 and D1 antag -7.
CCc1cccc(NC(=O)C(Cc2ccccc2)NS(=O)(=O)c2ccc3c(c2)c(=O)n(C)c(=O)n3C)c1 (stereo not drawn) was read as D1 potentiator -5, DRD3 agonist -11, D1 agonist 6 and D1 antag -9.
CCc1cccc(C)c1NC(=O)Cn1c(=O)cc(C)c2c(C)nn(-c3cccc(F)c3)c21 was read as D1 potentiator -7, DRD3 agonist 5, D1 agonist 1 and D1 antag 8.
Screening CC(=O)Nc1ccc2c(COC(=O)[C@H](C)N3C(=O)C4CCCCC4C3=O)cc(=O)oc2c1 (stereo partly drawn) returned D1 potentiator 0, DRD3 antagonist -17, DRD3 agonist -6, D1 agonist 1 and D1 antag -10.
`COc1ccc(-n2nnnc2C(CCc2ccccc2)N2CCN(C/C=C/c3ccccc3)CC2)cc1` (stereo not drawn) gave DRD3 antagonist -76* and DRD3 agonist -18.
Screening CCOc1ccc2oc(C(=O)NCc3ccccc3CN3CCCC3)c(C)c2c1 returned D1 potentiator -22, DRD3 antagonist -28, DRD3 agonist -9, D1 agonist 1 and D1 antag -20.
Screening Cc1ccc(N2CC(NC(=O)CCc3ccccc3)CC2=O)cc1C (stereo not drawn) returned D1 potentiator -2, DRD3 agonist 7 and D1 agonist -3.
Screening CCCOc1ccc(C(=O)Nc2sc3c(c2C(=O)OCC)CCCCC3)cc1 returned D1 potentiator -1, DRD3 agonist 5, D1 agonist -1 and D1 antag -31*.
